Among the data in PubChem BioAssay are z-score values, retold here.

NADPH oxidase 5 (Homo sapiens), sequence (Q96PH1 whole entry, looked up): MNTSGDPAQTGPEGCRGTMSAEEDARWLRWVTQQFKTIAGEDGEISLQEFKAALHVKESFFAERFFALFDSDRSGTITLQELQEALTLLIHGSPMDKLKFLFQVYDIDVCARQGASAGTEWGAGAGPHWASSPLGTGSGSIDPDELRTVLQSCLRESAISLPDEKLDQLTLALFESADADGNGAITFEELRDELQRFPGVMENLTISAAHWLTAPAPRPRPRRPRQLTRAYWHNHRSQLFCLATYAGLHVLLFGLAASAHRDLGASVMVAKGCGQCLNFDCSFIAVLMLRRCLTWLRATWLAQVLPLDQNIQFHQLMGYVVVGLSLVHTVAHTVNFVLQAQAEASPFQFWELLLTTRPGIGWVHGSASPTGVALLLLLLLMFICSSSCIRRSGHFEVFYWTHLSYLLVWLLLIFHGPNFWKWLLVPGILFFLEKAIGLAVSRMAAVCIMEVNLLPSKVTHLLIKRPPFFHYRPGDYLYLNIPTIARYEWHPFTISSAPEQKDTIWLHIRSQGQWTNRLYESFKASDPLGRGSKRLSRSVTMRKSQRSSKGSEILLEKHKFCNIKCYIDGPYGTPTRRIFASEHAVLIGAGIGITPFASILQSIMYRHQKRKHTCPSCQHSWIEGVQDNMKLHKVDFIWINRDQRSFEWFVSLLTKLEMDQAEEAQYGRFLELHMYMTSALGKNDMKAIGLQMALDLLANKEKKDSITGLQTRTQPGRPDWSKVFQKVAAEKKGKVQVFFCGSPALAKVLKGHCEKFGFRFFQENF

This assay concerns the target NADPH oxidase 5 (Homo sapiens) (UniProt Q96PH1). The assay can be described thus: compounds shifting NOX5 Amplex Red fluorescence – cell-based, HEK293-NOX5, NOX inhibitor project, primary screen (AID 1161). Conditions: HEK293-NOX5, ionomycin, 45 min, higher = more signal.
For the molecule `C=CC[C@@]12N=C(c3ccc(OCCCO)cc3)O[C@@H]1c1ccccc1N(CCS(=O)(=O)c1ccccc1)C2=O`, the z-score is -1.91.

Turning to `CN(C)CCCNC(=O)[C@@]1(C)c2ccccc2C(=O)N(Cc2cc(C(F)(F)F)cc(C(F)(F)F)c2)[C@H]1c1ccc(CO)cc1`, the z-score was -2.64.

With `CC(C)NC(=O)[C@@]1(C)c2ccccc2C(=O)N(C(C)C)[C@H]1c1ccc(CO)cc1`, the z-score was found to be 0.222.

As for `O=C(N1CCCCC1)[C@@]1(Cc2ccccc2)COC(c2ccc(OCCCO)cc2)=N1`, the z-score was -2.26.

As for `O=C1C[C@@](C(=O)NCC(F)(F)F)(c2ccc([N+](=O)[O-])cc2)[C@@H](c2ccc(CO)cc2)N1C1CCCCC1`, the z-score came out at 0.104.

On to `O=C1c2ccccc2[C@](Cc2ccccc2I)(C(=O)NCc2ccccc2)[C@H](c2ccc(CO)cc2)N1C1CCCCC1`, for which the z-score stood at 1.35.

As for `C=CC[C@@]1(C(=O)N2CCCCC2)N=C(c2ccc(OCCCO)cc2)O[C@@H]1c1ccccc1`, the z-score was -1.66.

Consider `C=CCOC(=O)[C@@H]1[C@H]2C(=O)O[C@H](c3ccccc3)[C@H](c3ccccc3)N2[C@H](c2ccc(OCCOC(=O)[C@H]3C[C@H]4C(=O)N[C@@H](CCCC[N+](C)(C)C)C(=O)N4[C@H]3c3ccc(O)cc3)cc2)[C@@]12C(=O)Nc1ccc(I)cc12`, for which the z-score is 1.24.

In the case of `C[C@H]1ON(c2ccc(C(=O)OC(C)(C)C)cc2)[C@@H](c2ccc(O)cc2)[C@@H]1C(=O)N1C(=O)OC[C@@H]1c1ccccc1`, the z-score came out at 0.718.

As for `Cc1c(NC(=O)/C(C#N)=C/C=C/c2ccccc2[N+](=O)[O-])c(=O)n(-c2ccccc2)n1C`, the z-score worked out at 0.657.

Turning to `CC(C)(C)OC(=O)CC[C@]1(C(=O)NCCN2CCOCC2)N=C(c2ccc(OCCCO)cc2)O[C@H]1c1ccccc1N=[N+]=[N-]`, the z-score was -1.99.

With `CCOC(=O)[C@H]1C/C=C/C[C@H](C(=O)OCC)C(=O)O[C@H]2[C@@H](OC)O[C@H](CO)[C@@H](OC(=O)Nc3ccc(OC)cc3)[C@@H]2OC1=O`, the z-score was -1.99.

Consider `O=C1NC(=O)C2C1C=CC(C(O)c1c(F)cccc1Cl)N2Nc1ccccn1` (stereo not given), for which the z-score is -2.23.

For `COc1ccc([Si](C)(C)[C@@H]2[C@@H](CCO)O[C@]3(C(=O)N(Cc4cccc(N5C(=O)c6ccccc6Oc6ccccc65)c4)c4ccccc43)[C@H]2C)cc1`, the z-score stood at 1.98.

Regarding `Cc1ccc(S[C@]2(C(=O)NCc3ccccc3)CC(=O)N(C(C)C)[C@@H]2c2ccc(CO)cc2I)cc1`, the z-score is -0.199.

With `CC(C)CCC[C@@H](C)[C@H]1CC[C@@]2(C)C3=C(CC[C@]12C)[C@@]1(C)CC[C@H](OC(=O)c2ccc(Br)cc2)C(C)(C)C1CC3` (stereo not given in full), the z-score was found to be 0.929.

In the case of `NC(=O)N1C(=O)C2C(C1=O)C1C=C(c3ccc(CO)cc3)C2C(C2CC2)N1Cc1sc2ccccc2c1Cl` (stereo not given), the z-score is -0.568.

Consider `C=CCN1C(=O)[C@@]2(O[C@@H](CCn3cc([C@H](O)c4ccccc4)nn3)[C@H]([Si](C)(C)c3ccc(OC)cc3)[C@H]2C)c2ccccc21`, for which the z-score was -1.6.

In the case of `CC1CC/C=C\[C@H]2OC34C=CCN(CCN5CCOCC5)C(=O)[C@H]3N(CCO)C(=O)[C@@H]4C2C(=O)O1` (stereo not given in full), the z-score was found to be 2.07.

Consider `C=CCOC(=O)[C@H]1[C@@H]2C(=O)O[C@@H](c3ccccc3)[C@@H](c3ccccc3)N2[C@@H](c2ccc(OCCOC(=O)[C@H]3C[C@H]4C(=O)N[C@@H](Cc5ccccc5)C(=O)N4[C@H]3c3ccc(O)cc3)cc2)[C@]12C(=O)Nc1ccc(I)cc12`, for which the z-score turned out to be 2.35.

Take `COc1ccc(C#Cc2ccc3c(c2)[C@]2(C(=O)N3)[C@H](C(=O)N3CCc4cc(OC)c(OC)cc4C3)[C@H]3C(=O)O[C@H](c4ccccc4)[C@H](c4ccccc4)N3[C@@H]2c2ccc(O)cc2)cc1`: the z-score was -0.523.

`O=C1O[C@@H](c2ccccc2)[C@@H](c2ccccc2)N2[C@@H](c3ccccc3OCCO)[C@]3(C(=O)Nc4ccccc43)[C@@H](C(=O)NC[C@H](O)c3ccccc3)[C@H]12`: the z-score amounted to 1.56.

Take `C[C@]1(C(=O)NC2CC2)c2ccccc2C(=O)N(Cc2ccc(OC(F)(F)F)cc2)[C@H]1c1ccc(CO)cc1`: the z-score was determined as 0.138.

Turning to `NC(=O)NCC#Cc1ccc2c(c1)[C@]1(C(=O)N2)[C@H](C(=O)Nc2nc3ccccc3s2)[C@H]2C(=O)O[C@H](c3ccccc3)[C@H](c3ccccc3)N2[C@@H]1c1ccc(O)cc1`, the z-score worked out at 0.16.

As to `COc1ccc(CCNC(=O)[C@@]2(Sc3ccc(C)cc3)CC(=O)N(Cc3cc(C(F)(F)F)cc(C(F)(F)F)c3)[C@@H]2c2ccc(CO)cc2I)cc1`, the z-score is 0.562.

For the molecule `CN(C)CCCNC(=O)[C@@H]1c2ccccc2C(=O)N(Cc2ccc(OC(F)(F)F)cc2)[C@H]1c1ccc(CO)cc1`, the z-score amounted to 1.44.

As for `COCCCNC(=O)[C@@]1(Sc2ccc(C)cc2)CC(=O)N(C2Cc3ccccc3C2)[C@@H]1c1ccc(CO)cc1I`, the z-score was 1.23.

As to `CCCCC(CC)C(O)C1C=CC2C(=O)N(c3ccccc3)C(=O)C2N1Nc1ccc([N+](=O)[O-])cc1` (stereo not given), the z-score was -1.33.

For the molecule `CC(C)C(=C=CC[C@@H](O)c1ccccc1OCCO)C[C@@H](O)COCc1ccccc1`, the z-score is -1.52.

With `C[C@H]1C2=C3C(CC[C@H]4C(OCc5ccc(F)cc5C(F)(F)F)OC[C@](C)([C@@H]34)N(C(=O)OC(C)(C)C)C2)C2COC(=O)OCC21` (stereo not given in full), the z-score was -1.09.

Turning to `CCOC(=CC(=O)OC)CC(O)c1cccc(Cl)c1` (stereo not given), the z-score is -0.131.

`COc1cc(OC)c(C(O)C2C=CC3C(=O)N(c4ccccc4)C(=O)C3N2Nc2ccc(C#N)cc2)cc1Br` (stereo not given): the z-score is -2.08.

As to `CN(C)CCCNC(=O)[C@@H]1c2ccccc2C(=O)N(CC23CC4CC(CC(C4)C2)C3)[C@H]1c1ccc(CO)cc1`, the z-score is -0.657.

Regarding `COc1cc2c(cc1OC)CN(C(=O)[C@H]1[C@@H]3C(=O)O[C@@H](c4ccccc4)[C@@H](c4ccccc4)N3[C@@H](c3ccc(OCCO)cc3)[C@]13C(=O)Nc1ccc(C#CCCO)cc13)CC2`, the z-score came out at 1.66.

For `COCCOC(=O)N1C(=O)[C@@]2(c3cc(C#CC4=CCCCC4)ccc31)[C@H](c1ccccc1OCCO)N1[C@H](c3ccccc3)[C@H](c3ccccc3)OC(=O)[C@H]1[C@@H]2C(=O)N1CCc2cc(OC)c(OC)cc2C1`, the z-score worked out at 1.53.
